# Target: PRODH2
# Assay: pooled miR-30 sensor sort-seq; sequence = guide strand
# Details: shRNA
row,Sequence,sensor-assay potency score (higher = more potent)
1,TTGCTTCCTCTTAAAATTGGAA,-1.06
2,TAGTGTTATTGAATACATTTGA,-0.549
3,TGAAAATACGGTTCTCACGTTT,0.0951
4,AAAATTGGAAACGCTGTAGTGT,-0.189
5,TTAAAATTGGAAACGCTGTAGT,0.00998
6,AATACATTTGAAAATACGGTTC,-0.869
7,TAACAGGTCCGGAGCATCCTGG,-1.03

# Target: PROM2
# Assay: as above
# Details: shRNA
row,Sequence,sensor-assay potency score (higher = more potent)
1,TTCTCCTCCTGGACCATGCTGG,-0.874
2,TTGGCTAGGACATCTGAGGTCT,0.382
3,TATTTGGAGGTCTTGACGGCAA,-0.214
4,TCACACAGGATCACACGGCTGT,0.353
5,TTGGGGGACATCAGAGACCAGG,-1.48
6,TAGGACATCTGAGGTCTCCAGC,-0.69
7,TTGTGCTCTGTCTTCACTCGTC,0.345
8,TAGCTTGTTGGTATACTGGTTG,-0.045
9,TTCAGCTCTTGCACCACGCTGG,-0.154
10,TTGACGGCAAAGATGATGCTGG,-0.136
11,TGTAGGTCTCGTATCTCTGCAC,-0.146
12,TTGAGCTGCAGGACTGTCCAGA,-0.114

# Target: PRPS1
# Assay: as above
# Details: shRNA
row,Sequence,sensor-assay potency score (higher = more potent)
1,TCAGGTGAGACAATAGTGCAGT,0.663
2,TTATCTTTCTTATCCTGCCGGG,0.175
3,TCACTCTCTTAGCTCCACCAGC,-0.945
4,TACACTTTCACCAATTTCCACA,-0.758
5,TTTGCAACAAGCTTGGCTGAGA,-0.163
6,TTGGTGACTACTACTGCCTCAA,-0.00628
7,TGATAATATGATCTGCACCTGC,-0.404
8,TAATATGATCTGCACCTGCTAC,-0.935
9,TAAATTGTCATTGATTTCGCCA,-0.0544
10,TATTGGTGACTACTACTGCCTC,-1.03
11,TTGTCATTGATTTCGCCACAAC,-1.49
12,TATCTTTCTTATCCTGCCGGGC,-0.757

# Target: PRPS2
# Assay: as above
# Details: shRNA
row,Sequence,sensor-assay potency score (higher = more potent)
1,TGTCCTTTTTATCTTGTCGGGC,-0.556
2,TTTCATTTTGTCCTCTTGCGGA,-0.379
3,TTCTGGAAATAGCTGGTCCAGA,-1.31
4,ATGACCTGAATCTTGGTGCAGT,-0.901
5,TATTTATTCTGGAAATAGCTGG,-0.496
6,TATACTTGAAAGTTGTCGCCTC,0.742
7,TTGTCCTTTTTATCTTGTCGGG,-0.968
8,TTCATTTTGTCCTCTTGCGGAA,-0.733
9,TGGTTGCTGAACTTCTTCGTGA,-1.01

# Reference: the OligoGym collection
